Test results as given in a collection of fitness landscapes (doi:10.1016/j.celrep.2020.107928).
Whole data set: some 81,000 sequences, median “one-hybrid fitness for binding NBS DNA” near -0.1, cut for the highest 2% near 0.36. What follows is part of a selection rich in the highest values, with near analogues and random picks from the rest.

B1: Caulobacter ParB omega fusion; a variant is named by its letters at X, in order, B8GW30 (parent)
chain: MESVVVGEPGMSEGRRGLGRGLSALLGEVDAAPAQAPGEQLGGSREAPIEILQRNPDQPRRTFREEDLEDLSNSIREKGVLQPILVRPSPDTAGEYQIVAGERAWRAAQRAGLKTVPIMVRELDDLAVLEIGIIENVQRADLNVLEEALSYKVLMEKFERTQENIAQTIGKSXSHVANXMRLLXLPDEVQSYLVSGELTAXHARAIAAAADPVALAKQIIEGGLSVRETEALARKAPNLSAGKSKGGRPPRVKDTDTQALESDLSSVLGLDVSIDHRGSTGTLTITYATLEQLDDLCNRLTRGI

Variants of: B1
Assay: one-hybrid fitness for binding NBS DNA (the Noc-binding site; scaled: cognate 1, non-cognate 0); higher = stronger binding
Settings: with NBS DNA site
How it was run: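 Caulobacter ParB libraries with four specificity codons randomised were screened by bacterial one-hybrid selection in the E. coli USO strain, using a HIS3 reporter whose site lies 19 bp from the promoter. Selection ran for 48 hours at 37°C on M9 lacking histidine, with 0.1 mM IPTG and 5 mM 3-AT. Plasmids were Illumina-sequenced before and after selection, three replicate libraries were pooled, and variants with under 10 reads were dropped. Fitness is the log change in each variant's read ratio to wild type, rescaled against the cognate and non-cognate sites.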

Row | Variant | one-hybrid fitness for binding NBS DNA
1 | PNHV | ≤ 0.2
2 | LLMW | ≤ 0.2
3 | LSGP | ≤ 0.2
4 | QMTP | ≤ 0.2
5 | QMTN | ≤ 0.2
6 | QVTR | 0.38
7 | QATR | 0.507
8 | QITR | 0.417
9 | QMTR | 0.568
10 | QVTS | 0.257
11 | QATN | ≤ 0.2
12 | QITH | ≤ 0.2
13 | QVTD | ≤ 0.2
14 | QITP | ≤ 0.2
15 | QATP | ≤ 0.2
16 | AEVC | ≤ 0.2
17 | LDTD | ≤ 0.2
18 | DQQR | ≤ 0.2
19 | PSGT | ≤ 0.2
20 | DSIE | ≤ 0.2
21 | WSFT | ≤ 0.2
22 | GPRS | ≤ 0.2
23 | PFKM | ≤ 0.2
24 | QQPY | ≤ 0.2
25 | QKTR | 0.646
26 | QSTD | ≤ 0.2

Row | Variant | one-hybrid fitness for binding NBS DNA
27 | QSTP | ≤ 0.2
28 | QTTR | 0.794
29 | QHTD | ≤ 0.2
30 | QSTR | 0.531
31 | QTTF | ≤ 0.2
32 | QHTR | 0.527
33 | QKTK | ≤ 0.2
34 | QHTH | ≤ 0.2
35 | QKTH | 0.241
36 | QTTQ | 0.242
37 | HRSV | ≤ 0.2
38 | ENSS | ≤ 0.2
39 | DMPS | ≤ 0.2
40 | GDPL | ≤ 0.2
41 | ACNS | ≤ 0.2
42 | TMDS | ≤ 0.2
43 | PAFY | ≤ 0.2
44 | QPEV | ≤ 0.2
45 | IHVS | ≤ 0.2
46 | GGTE | ≤ 0.2
47 | HVRY | ≤ 0.2
48 | QRTR | 1.01
49 | DRTR | ≤ 0.2
50 | QNTR | 0.223
51 | NRTR | ≤ 0.2
52 | QLTR | 0.487

Row | Variant | one-hybrid fitness for binding NBS DNA
53 | QCTR | 0.637
54 | QLTD | ≤ 0.2
55 | QLTN | ≤ 0.2
56 | QPTR | ≤ 0.2
57 | PNSR | ≤ 0.2
58 | QDFN | ≤ 0.2
59 | VVTR | ≤ 0.2
60 | ASAC | ≤ 0.2
61 | AKMS | ≤ 0.2
62 | VYSF | ≤ 0.2
63 | GLYG | ≤ 0.2
64 | HCDP | ≤ 0.2
65 | RLPR | ≤ 0.2
66 | RLNN | ≤ 0.2
67 | RLSC | ≤ 0.2
68 | RLSR | 0.43
69 | RLGH | ≤ 0.2
70 | RLYR | 0.385
71 | RLNR | 0.526
72 | RLGN | ≤ 0.2
73 | RLWR | 0.248
74 | RLDR | ≤ 0.2
75 | RLGR | 0.443
76 | RLSK | ≤ 0.2
77 | PRNP | ≤ 0.2
78 | HRFS | ≤ 0.2

Row | Variant | one-hybrid fitness for binding NBS DNA
79 | YKLT | ≤ 0.2
80 | CNVC | ≤ 0.2
81 | CNLW | ≤ 0.2
82 | RLQY | ≤ 0.2
83 | RLQQ | ≤ 0.2
84 | RLRR | 0.673
85 | RLIR | 0.21
86 | RLQR | 0.43
87 | RLHR | 0.491
88 | RLHM | ≤ 0.2
89 | RLCN | ≤ 0.2
90 | RLCR | 0.412
91 | RLLR | 0.32
92 | RLCS | 0.334
93 | RLHD | ≤ 0.2
94 | HQQG | ≤ 0.2
95 | GCLR | ≤ 0.2
96 | YYLT | ≤ 0.2
97 | TQHV | ≤ 0.2
98 | RMVQ | ≤ 0.2
99 | WTKW | ≤ 0.2
100 | SRPI | ≤ 0.2
101 | QRYF | 0.227
102 | QRDF | ≤ 0.2
103 | QCRF | 0.423
104 | QTRF | 0.446

Row | Variant | one-hybrid fitness for binding NBS DNA
105 | QTYF | ≤ 0.2
106 | QSRF | 0.265
107 | QPRF | ≤ 0.2
108 | QTDF | ≤ 0.2
109 | QRRF | 0.418
110 | NNNK | ≤ 0.2
111 | WGNT | ≤ 0.2
112 | AIMG | ≤ 0.2
113 | NWSC | ≤ 0.2
114 | HMTV | ≤ 0.2
115 | SYSV | ≤ 0.2
116 | RRDA | 0.463
117 | RRNA | 0.679
118 | RPNA | ≤ 0.2
119 | RCDA | ≤ 0.2
120 | RCNA | 0.298
121 | RSDA | ≤ 0.2
122 | VHDS | ≤ 0.2
123 | RQYA | ≤ 0.2
124 | PMCY | ≤ 0.2
125 | RICN | ≤ 0.2
126 | RHCH | ≤ 0.2
127 | RCCR | 0.45
128 | RICH | ≤ 0.2
129 | RHCR | 0.37
130 | RFCR | ≤ 0.2

Row | Variant | one-hybrid fitness for binding NBS DNA
131 | RSCH | ≤ 0.2
132 | RHCP | ≤ 0.2
133 | RICR | 0.369
134 | RPCR | ≤ 0.2
135 | RSCN | ≤ 0.2
136 | RSCR | 0.38
137 | TYVA | ≤ 0.2
138 | SMNL | ≤ 0.2
139 | VKSS | ≤ 0.2
140 | NEES | ≤ 0.2
141 | WCYR | ≤ 0.2
142 | AMGT | ≤ 0.2
143 | RKCD | ≤ 0.2
144 | RKCR | 0.552
145 | RKCH | ≤ 0.2
146 | SQRN | ≤ 0.2
147 | VTPF | ≤ 0.2
148 | LTHI | ≤ 0.2
149 | PWLV | ≤ 0.2
150 | QQVY | ≤ 0.2
151 | QQFG | ≤ 0.2
152 | QQYC | ≤ 0.2
153 | QQVC | ≤ 0.2
